# Results: ChEMBL document CHEMBL3988442, “University of Dundee, Small-Polar-MMV Screening Library” (2021)
# Out of some 48,000 compounds screened, about 13,000 (27%) showed an effect of 50% or more. This is one part of the list.
# Tested on: Wolbachia pipientis
# Assay: Anti-Wolbachia Cell-Based Screen
# Type: functional
# Design: scale not given: in the data most compounds retested in dose-response had high values
# Conditions: 5 µM
row,SMILES,Percent Effect [%]
1,CN1N=C(C(=O)N2CCCC(CCc3cccc(F)c3)C2)CCC1=O (centres undefined),-39.97
2,O=C(O)C(F)(F)F.O=C(c1ccco1)N1CCCC2(CN(Cc3ccsc3)CCO2)C1 (centres undefined),0.02281
3,CC(=O)N1CCCC1c1ccc(-c2c(C)noc2C)cn1 (centres undefined),-2.111
4,Cc1ccsc1CN(C)C(=O)C1CCCN(C(N)=O)C1 (centres undefined),8.59
5,Cc1cc(C)nc(NC2CCC(=O)N(C)C2)n1 (centres undefined),-12.68
6,CCOC(=O)c1ccccc1NC(=O)CN(C)Cc1ccccc1Cl.O=C(O)C(=O)O,16.66
7,COc1ccc(-c2nnc(C(C)N3CCOC(C)(C)C3)o2)cc1 (centres undefined),-4.024
8,CC(NC(=O)N1CCS(=O)(=O)CC1)c1ccc(F)cc1Cl (centres undefined),-12.17
9,CN(CCc1ccncc1)C(=O)C1CSCN1C(=O)C1CCCC1 (centres undefined),-15.81
10,CC/N=c1\nc(NCC)nc2n1C(O)(Nc1cccc(C)c1C)CS2 (centres undefined),97.63
11,CC(O)CNC(=O)NCCCN1CCN(c2ncccn2)CC1 (centres undefined),-2.851
12,COc1ccc(-n2c(CO)nc3ccccc32)cc1CO,-2.808
13,O=C(O)C[C@@H]1CCN(C(=O)C2CCCC2)C[C@@H]1CCN1CCCCC1,3.998
14,CN(C)[C@H]1CCN(c2ccnc(C(=O)NCc3ccco3)c2)C1,-12.58
15,CCOC(=O)c1coc(N2CCN(Cc3ccc(C)cc3)C(=O)C2)n1,-18.23
16,Cc1ccnc(NC(=O)CSCc2cccnc2)c1,-2.126
17,Cc1cc(NC(=O)N2CCOCC2)nn1-c1cccc(Cl)c1,1.002
18,Cc1noc(CCCC(=O)Nc2ncccc2Br)n1,-19.61
19,CCc1ncncc1C(=O)N1CCCN(Cc2ccc(C)cc2)CC1,-0.6521
20,CN(Cc1cc(C(C)(C)C)n[nH]1)C(=O)c1ccc2nccn2c1,54.27
21,O=C(O)C(F)(F)F.O=C(O)C(F)(F)F.c1cnc(N2CC[C@@H]3O[C@@H](COCc4cccnc4)CC[C@@H]32)nc1,-9.534
22,CC(C)N(Cc1ccc(C(F)(F)F)nc1)Cc1cnn(C)c1,15.8
23,CC(NC(=O)NCc1cccnc1N(C)C)c1cccs1 (centres undefined),91.27

row,SMILES,Percent Effect [%]
1,CC(C)O[C@@H]1CC[C@H]2[C@H]1OCCN2C(=O)c1nn(C)c2ccccc12,112.4
2,CC(C)Oc1ncnc2c1CCN(Cc1cccs1)CC2,10.07
3,CCN(CC)C(=O)[C@@H]1C[C@@H](N)CN1c1nc(N(C)C)nc(C)c1C,7.659
4,Cc1cc(C(F)(F)F)nn1CCCNC(=O)C1CCCO1 (centres undefined),89.22
5,CC(C)N(C(=O)c1ccccc1-c1nc2c([nH]1)CCNC2)C(C)C,16.68
6,CCc1nccn1C1CCCN(C(=O)CCCNc2ncccn2)C1 (centres undefined),1.367
7,O=C(c1cccc(S(=O)(=O)NCCc2nccs2)c1)N1CCOCC1,-12.77
8,Oc1cc(CN2CCC(O)(Cn3ccnc3)CC2)nc2ccc(F)cc12,-18
9,CCN(C)Cc1cnc(S(=O)(=O)CC)n1CCOC,2.274
10,NC(=O)C1CCN(C(=O)c2cccn2Cc2cccs2)CC1,117.1
11,CCN(CC)C(=O)N1CCN(Cc2cnc(C)nc2)[C@H]2CS(=O)(=O)C[C@H]21,94.21
12,CC(=O)N1CCC2(CC1)C(=O)N(C)c1ccc(F)cc12,-20.1
13,CSc1ccc(C(=O)C2CCCN(C(=O)CCCn3cncn3)C2)cc1 (centres undefined),89.8
14,COc1ccc(CNC(=O)N(Cc2ccc(F)cc2F)C2CC2)cn1,13.46
15,O=C(CCn1c(=O)oc2ccccc21)NCC(O)c1ccc(F)c(F)c1 (centres undefined),132.5
16,O=C(NC1CCc2nccn2C1)c1ccc(OCC2CC2)nc1 (centres undefined),-10.39
17,Oc1ccc(Br)c(CNc2cccc(-c3nnc[nH]3)c2)c1,-21.72
18,CCNC(=O)CNC(=O)Nc1c(F)cc(F)cc1-c1ccccc1,120.1
19,Cc1ccc(N2CCN(C(=O)COc3ccccc3)CC2)nn1,-10.88
20,Cn1cnc2c1CCN(Cc1nc(Cc3ccccc3)no1)C2,-6.335
21,c1csc(-c2cc(CN3CCN(c4nccs4)CC3)no2)c1,7.977
22,CC(C(=O)N1CCCC1)S(=O)(=O)Cc1noc(C(C)(C)C)n1 (centres undefined),-6.108
23,CCN(CC)C(=O)CN1CCCC1c1nc(C)c2c(n1)N(C)C(=O)CC2 (centres undefined),125.7

row,SMILES,Percent Effect [%]
1,CC(=O)N(Cc1noc(C2CC2)n1)C1CCN(Cc2ccncc2)C1 (centres undefined),0.6841
2,O=C(Cc1cccs1)N1C[C@@H]2CN(Cc3ccoc3)CCO[C@@H]2C1.O=C(O)C(F)(F)F,-6.419
3,O=C(O)C(F)(F)F.O=C(c1cocn1)N1CCC2(CC1)COC(COCc1ccccn1)C2 (centres undefined),-10.48
4,COC(=O)c1ccc(N2CCN(C(=O)c3ccncc3)C(C)C2)cc1 (centres undefined),-9.258
5,O=C(c1ccc(C(F)(F)F)nc1)N1CCCC(n2cncn2)C1 (centres undefined),-5.926
6,Cc1cc(C(=O)NC2CCc3nc(C)cn3C2)[nH]n1 (centres undefined),-4.172
7,COCc1nnc(C(=O)N2CCCC(O)C2)o1 (centres undefined),102.5
8,CCC(CO)NC(=O)Nc1cc(F)ccc1Br (centres undefined),7.156
9,CC(C)(C)c1ncc(CNc2ccccc2Cn2cncn2)s1,1.316
10,O=C(O)C(F)(F)F.O=C(O)C(F)(F)F.c1cnn(Cc2cnc3n2CCN(CC2CCCCC2)C3)c1,-2.959
11,CCc1cnc(C)nc1NC(CC)c1cnn(C)c1 (centres undefined),-1.737
12,Cc1cccc(CN2CCc3ncnc(NC4CCC4)c3CC2)n1.O=C(O)C(F)(F)F.O=C(O)C(F)(F)F,78.48
13,Cc1nsc(NC2CCOC3(CCCC3)C2)n1 (centres undefined),-8.543
14,Cc1nccn1CCCC(=O)N1CCC(N(C)c2cccnn2)CC1,114.4
15,Cc1ccc(C)c2c(O)cc(CN3CCC(c4nncn4C)CC3)nc12,4.156
16,O=C(CCOc1ccccc1F)N1CCOCC1,105.4
17,CN(C)CCN(C)C[C@@H]1CN(Cc2cccc(O)c2)C[C@@H]1CO,-1.662
18,Cc1nc(NCCN2CCCC2=O)cc(C2CN(C)CCO2)n1 (centres undefined),121.4
19,CN1C(=O)C(c2cccnc2)CC12CCN(C(=O)c1cccn1C)CC2 (centres undefined),-11.09
20,Cc1cnc(C(=O)N2CCC(C(=O)c3cc(F)ccc3F)CC2)cn1,134
21,CSCc1cccc(S(=O)(=O)NCCCO)c1,-5.091
22,CNC(=O)[C@H]1C[C@@H]2CN(S(=O)(=O)c3ccc(OC)cc3)C[C@@H]2N1C.O=C(O)C(F)(F)F,-8.898
23,Cc1ccoc1C(=O)N1C[C@@H]2COC[C@]2(CNS(C)(=O)=O)C1,15.9
